# Rows were chosen to be rich in hits. Some 8.8% of all compounds tested hit in one or more screens of this group.
# KB-3-1 cytotox – KB-3-1 parental cell cytotoxicity. Potency, µM (titrated, usually from 46.1 µM), hits mostly cytotoxic. 400,000 tested, 1.4% active. KB-3-1 viability, CellTiter-Glo ATP luminescence, 72 h. AID 1347075; also: potency is read from the fitted curve at half-maximal effect; nearly all actives have a fitted effect of over 60% in size
#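 Using CellTiter-Glo luminescence, growth of non-resistant KB-3-1 adenocarcinoma cells is assessed 72 h after pin-tool compound addition at 37 °C. Normalized responses across the concentration series yield fitted curves.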
# HT1080-NT tox – kills 2HG-producing HT-1080-NT fibrosarcoma cells; 360,000 tested, 1.6% active; AID 686970; HT-1080-NT fibrosarcoma viability, CellTiter-Glo ATP luminescence, 48 h; Potency, µM (series often up to 46.1 µM), inactives show at the top dose activity, negative = less viability, hits mostly cytotoxic;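 also: NT is the 2HG producing partner of a matched IDH1 knockdown line; potency is read from the fitted curve at half-maximal effect; 0% = DMSO-treated cells and -100% = media-only wells without cells; nearly all actives have a fitted effect of over 55% in size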
#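 Viability of the 2HG-overproducing fibrosarcoma line after 48 hours of compound exposure at 37 degrees C was determined by luminescence with CellTiter-Glo, and concentration-effect curves were then fitted and categorized.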
# IL1B secr inh – inhibitors of inflammasome signaling (IL-1 beta secretion) | AID 743279 | THP-1 LPS/ATP IL-1B secretion, AlphaLISA, 16 h; active compounds read low | 360,000 tested, 4.7% active | activity change, % at 57.5 µM; in the data active = activity change below about -50%; inconclusive = mostly about -30% to -49%
#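 THP-1 cells pretreated 1 hr with compounds (up to 57.5 uM final), then stimulated with LPS (250 ng/mL final) plus ATP (1.25 mM final); secreted IL-1B measured by AlphaLISA after 16 hr, decreased signal indicating inhibition.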
# HT1080 IDH1KD tx – kills HT-1080 cells with IDH1 knockdown. Potency, µM (doses to about 46.1 µM), inactives show at the highest dose activity, negative = toxicity, actives largely listed as cytotoxic. HT-1080 IDH1 knockdown viability, ATP luminescence, 48 h. AID 686971. 360,000 tested, 2% active;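 also: potency is read from the fitted curve at half-maximal effect; 0% = DMSO wells and -100% = cell-free medium wells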
#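 In this qHTS, HT-1080 cells depleted of IDH1 are exposed for 48 h at 37 °C to compound titrations. Toxicity is scored from CellTiter-Glo luminescence, with DMSO as full viability and medium alone as none.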
# KB-V1 cytotox – KB-V1 MDR subline cytotoxicity. KB-V1 MDR cells viability, CellTiter-Glo, 72 h. Potency, µM (series often up to 46.1 µM), usual class: cytotoxic. 400,000 tested, 3.4% active; also: potency is read from the fitted curve at half-maximal effect; nearly all actives have a fitted effect of over 60% in size
#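 Following 72 h at 37 degrees C with compound, KB-V1 cell viability was read by CellTiter-Glo luminescence, medium being phenol-red-free DMEM plus 10% FBS; concentration-response parameters came from normalized, curve-fitted qHTS data.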
# Active calls of the source: *; i = inactive; ? = inconclusive; / = not tested or not shown. Unless noted, calls follow the shape of the dose curve; as a rule, active = well fitted curve in the direction sought with a large enough effect; inconclusive = small, poorly fitted or top-dose-only effect, or another doubt; inactive = no such curve, though single readings can be large; an effect the other way counts as inactive or inconclusive. Unless noted, % is scaled to controls: 0 for no effect and ±100 for the full control effect.
SMILES,KB-3-1 cytotox,HT1080-NT tox,IL1B secr inh,HT1080 IDH1KD tx,KB-V1 cytotox
CN(C)c1ccc(/C=C/C(=O)Nc2cccc([S+](=O)([O-])Nc3ccccc3F)c2)cc1,i,/,/,/,i
CCc1ccccc1NC(=O)CN1CCN(C(=O)CNC(=O)c2ccc(N3CCCC3=O)cc2)CC1,i,6%,-3,13%,i
Cc1ccccc1OCc1nc(C#N)c(N2CCCC2)o1,i,17%,-58*,13%,i
CCc1ccc(CNC(=O)C2CCN(C(=O)c3ccc(-n4c(C)cc5ccccc54)s3)CC2)cc1,?,/,/,/,i
CC(=O)Nc1ccc(-c2ccnc3c2CC(C)(C(=O)NCC2CCOCC2)O3)cc1 (stereo unspecified),?,?,26,-24%,i
CCOC(=O)c1cnc2ccc(OCC)cc2c1N1CCN(c2ccccc2OC)CC1,?,?,-55*,?,?
O=C(NNc1ccccc1)c1sc2ccccc2c1Cl,/,-15%,/,?,/
Oc1ccc(C[C@H]2CN([C@@H](Cc3ccc(O)cc3)CN3CCC[C@@H]3CN3C(=S)NC[C@@H]3Cc3ccccc3)C(=S)N2CCc2ccccc2)cc1,?,?,?,?,i
c1ccc(-c2nnc3oc(-c4cccs4)nn23)cc1,?,7%,-104*,-2%,i
Oc1cccc(C=NNc2ccccn2)c1,i,14%,-87*,13%,?
CS(=O)(=O)Nc1cccc(C2=NN(C(=O)c3ccco3)C(c3ccco3)C2)c1 (stereo unspecified),?,-1%,-5,-26%,i
CCOc1cc(CN2CCSCC2)ccc1O,i,0%,-2,3%,i
CSc1ccc(C(=O)C2CCCN(S(=O)(=O)c3c(C)noc3C)C2)cc1 (stereo unspecified),i,-2%,-52*,7%,?
O=C(c1ccco1)N1CCN(c2ccc([N+](=O)[O-])cn2)CC1,i,2%,-12,-7%,i
COc1ccc(NC(=O)CSc2c3c(nc4ccccc24)CCCC3)c(OC)c1,i,?,-105*,?,i
CCOC(=O)CNS(=O)(=O)c1ccc2c3c(cccc13)C(=O)N2CC,i,0%,-86*,0%,i
O=C(CCl)N1c2ccccc2OCC1c1ccccc1 (stereo unspecified),i,-5%,-94*,-7%,?
CC(C)Nc1nc(NCCN2CCCC2)c2sc(-c3ccccc3)cc2n1,i,?,/,?,?
Cc1ccc(CNS(=O)(=O)c2ccc3[nH]c4c(c3c2)CCCCC4)cc1,?,/,/,/,i
COc1ccccc1OCC(=O)/C=C1/N(C)c2ccccc2C1(C)C,i,-19%,-9,-27%,?
O=C(Nc1ccc(S(=O)(=O)N2CCOCC2)cc1)c1ccc(S(=O)(=O)N2CCOCC2)cc1,i,17%,22,3%,i
COc1ccccc1CN1[C@@H](CC(=O)O)c2cc(F)ccc2S1(=O)=O,i,12%,38,-1%,i
COc1ccc(C)c(NC(=O)NCCc2cnc[nH]2)c1,i,18%,-4,12%,?
COc1ccc(C(=O)CSc2cc(C)nc3nc(C)nn23)cc1OC,i,16µM*,-97*,11µM*,?
O=C1C2C(C(=O)N1/N=C/c1ccc([N+](=O)[O-])o1)C1C=CC2C12CC2 (stereo unspecified),i,?,-91*,?,i
COC(=O)[C@]12CCCCC=C1N(CCC1=CCCCC1)C(=O)[C@H](CC(=O)N1CCOCC1)C2,i,5%,3,3%,?
CN(CC(=O)Nc1ccccc1Cl)C(=O)COC(=O)c1cnccn1,i,14%,-2,12%,?
Cc1cccc(CCNC(=O)c2cccc3c2C(=O)N(C2CCCCC2)C3)c1,i,?,-66*,-24%,i
O=C(Nc1ccc(F)cc1F)N1CCN(c2ncccn2)CC1,i,14%,-27,13%,i

# From PubChem BioAssay
